Test results published in ChEMBL document CHEMBL1157539, “Thousands of chemical starting points for antimalarial lead identification” (Nature, 2010).

What follows are compounds tested on HepG2 (assay: GSK_TCMDC: Percent inhibition of human HepG2 cell line. Test compounds present at 10uM.).
Format: functional

Row | SMILES | Inhibition
1 | CSc1cccc(Nc2nc3ccc(S(=O)(=O)NC(C)C(C)C)cc3n2[C@H](C)C(C)(C)C)c1 (stereo partly specified) | 0%
2 | COc1ccc(CNC2CCN(C)CC2)cc1-c1ccc(S(=O)(=O)NC2CCC2)c(F)c1.O=C(O)C(F)(F)F | 96%
3 | O=S(=O)(Nc1cccc(CCN2CCCCC2CCN2CCCC2)c1)c1ccc(-c2ccccc2)cc1 (stereo unspecified) | 31%
4 | CS(=O)(=O)c1cccc(-c2ccc3oc(C(N)=O)c(NC(=O)c4cccs4)c3c2)c1 | 11%
5 | CC(C)C[C@H](NC(=O)[C@H](Cc1ccccc1)NC(=O)CCN1C(=O)COc2ccc(C(=O)O)cc21)C(=O)NC(CC1CCCCC1)C(O)CC(=O)NCCCn1ccnc1.Cl.O (stereo partly specified) | 0%
6 | CS(=O)(=O)CCNCc1nc(-c2ccc3c(Nc4ccc(Oc5ccccn5)cc4)ccnc3c2)cs1 | 9%
7 | Cc1cccc2nc(-c3ccc(-c4cccc(NC(=O)CCc5c[nH]cn5)c4)cc3)[nH]c12 | 13%
8 | COc1cc(NCCCNCc2cn(Cc3cc(Br)cc(Br)c3)c3ccccc23)nc2ccccc12 | 99%
9 | Cc1cc(C)cc(CC(=O)N2CCC(n3c(C)nc4ccc(C)cc43)CC2)c1 | 52%
10 | CC(C)CNCc1ccc(OCc2cccc(COc3ccc(CNCC(C)C)cc3I)c2)c(I)c1.Cl | 23%
11 | CC(C)(C)C(=O)Oc1ccc(CC2NCCc3cc(OC(=O)C(C)(C)C)c(OC(=O)C(C)(C)C)cc32)cc1OC(=O)C(C)(C)C (stereo unspecified) | 3%
